The campaign covered roughly 69,000 compounds. About 950 (1.4%) showed an effect of 50% or more. The list comes from a sample in which strong results are over-represented; it also holds similar structures and randomly drawn compounds.
system: Mycobacterium tuberculosis; test: Cornell M. t heat shock assay; assay type: functional, organism-based; parameters: dose or concentration left out as unconfirmed; note: in the data most compounds retested in dose-response had high values

| Structure (SMILES) | Percent Effect [%] |
| --- | --- |
| CCN(CC)C(=O)Cn1ccc2cc(NC(=O)NC3CC3)ccc21 | 61.18 |
| O=C(c1ccccc1)N1C[C@@H]2CC[C@H](C1)N(S(=O)(=O)c1cccnc1)C2 | -19.46 |
| Cc1cc(N(C)C)nc(C2CCNC2)n1.Cl.Cl (stereo unspecified) | -43.84 |
| Cl.FC(F)(F)c1nc(C2CCNCC2)no1 | -8.269 |
| Cc1cccc(N2CCOCC3(C2)CN(c2ccoc2)C(=O)CO3)n1.O=C(O)C(F)(F)F (stereo unspecified) | 36.14 |
| Cn1cc(CNC2CC3(CCN(S(C)(=O)=O)CC3)c3ccccc32)cn1.O=C(O)C(F)(F)F (stereo unspecified) | 36.25 |
| Cc1cnccc1-c1cnn(CCNC(=O)c2ccncc2)c1C1CC1.Cl | -0.5476 |
| O=C(c1ccc(-c2cccc3c2CCNC3)o1)N1CCCC1 | 54.8 |
| CN(Cc1cccnc1)c1nc(-c2ccccn2)nc2c1CCNCC2 | 7.828 |
| O=C(C1CC1)N1CC[C@@H]2[C@H](CC1)N(Cc1cccnc1)CCS2(=O)=O.O=C(O)C(F)(F)F.O=C(O)C(F)(F)F | -20.85 |
| CC1(C)CN(Cc2c[nH]c(CC3CCCC3)n2)CC[C@]1(C)O | 10.2 |
| CCN1CCC2(CC1)CC(NC(=O)c1csnn1)c1ccccc1O2.O=C(O)C(F)(F)F (stereo unspecified) | 54.1 |
| Cc1cccc2nc(CN3CCCC3Cn3cncn3)cn12 (stereo unspecified) | -15.33 |
| Cc1cn2c(n1)C(CNCC1=Cc3cc(Cl)ccc3OC1)CCC2 (stereo unspecified) | 99 |
| CC(C)CN1C(=O)C2(CCN(Cc3cccs3)C2)c2ccccc21.O=C(O)C(F)(F)F (stereo unspecified) | 9.511 |
| CCO[C@@H]1CC[C@H]2[C@H]1OCCN2CC1CCOCC1.O=C(O)C(F)(F)F | -50.97 |
| CC(=O)NC1CCN(c2cc(C3CCNCC3)nc(C)n2)C1 (stereo unspecified) | -7.027 |
| O=C(O)C(F)(F)F.O=C(O)C(F)(F)F.c1cnc(N2CCC3(COCCN(CC4CCOCC4)C3)C2)nc1 (stereo unspecified) | -23.85 |
| CC(C)=CCN1C(=O)[C@H]2CC[C@@H]1CN(C(=O)CCc1n[nH]c(C)c1C)C2 | -27.57 |
| COc1ccc(Cl)cc1CS(=O)(=O)Cc1noc(C)n1 | -24.6 |
| Cc1cccc2c1OCCCC2NCc1nnc2n1CCCCC2 (stereo unspecified) | -4.885 |

| Structure (SMILES) | Percent Effect [%] |
| --- | --- |
| COCc1ccccc1CNc1nnc(C)c(C)c1C#N | 28.24 |
| O=C(Cn1cccnc1=O)NC(Cc1ccsc1)c1ccccn1 (stereo unspecified) | 17.67 |
| CN(C)CCOCC1CN(Cc2ccncc2)Cc2nnn(C)c21.O=C(O)C(F)(F)F.O=C(O)C(F)(F)F.O=C(O)C(F)(F)F (stereo unspecified) | -16.03 |
| CCN(CC)Cc1ccc(C(=O)N2CCN(CC(C)O)CC2)o1 (stereo unspecified) | 61.39 |
| CCCc1nc(NCCc2ccccc2)c2c(n1)c(C)nn2CC | 91.68 |
| O=C(O)C(F)(F)F.O=c1cc(CNS(=O)(=O)C2CC2)nc2n1CCCN(CC1CC1)C2 | 21.63 |
| CC(C)N(C)Cc1cn2c(n1)CN(C(=O)Cc1ccccc1)CC2.O=C(O)C(F)(F)F | -8.481 |
| Cl.O=C(C1CCCCC1)N1C[C@H]2CNC[C@H]2C1 | -3.289 |
| CC(C)Cn1cncc1CNC(=O)c1cccc(CC2CCNCC2)c1 | -17.32 |
| COc1ccc(-c2cc(C3CCNCC3)ccn2)cc1.Cl | -16.31 |
| CCOCC1CN(CC2CCC2)Cc2nnn(CC3CC3)c21 (stereo unspecified) | 57.51 |
| CC(C)c1cc(NC(=O)CN2CCCC2Cn2cccn2)on1 (stereo unspecified) | -10.53 |
| Cn1cccc1CNCC1CCCn2cc(C(C)(C)C)nc21 (stereo unspecified) | 1.286 |
| Cn1c(CNc2c(F)cccc2-n2cccn2)cc(=O)n(C)c1=O | 6.656 |
| COCC(=O)N1CC[C@H]2O[C@@H](C)C[C@H]2C1 | 64.99 |
| CC(C)(O)CN1CCC(=O)N(Cc2ccco2)Cc2cc(F)ccc21 | -9.768 |
| Cc1noc([C@@H]2C[C@H](NC(=O)Nc3ccccc3)CN2C)n1 | -29.39 |
| CS(=O)(=O)N1CCCC1c1cccc(Nc2nccs2)n1 (stereo unspecified) | 92.85 |
| O[C@@H]1CN(Cc2cc(Cl)cc3cccnc23)C[C@@H]1O | -38.19 |
| Cc1ccc(C(=O)N2CCC3(CC2)CC(N2CCOCC2)C3)cc1.O=C(O)C(F)(F)F | 4.537 |
| O=C(c1cc(COc2ccc3c(c2)OCO3)[nH]n1)N1CCSCC1 | 62.66 |

| Structure (SMILES) | Percent Effect [%] |
| --- | --- |
| Cc1cccc(CN2CC3(CCN(C4CCOC4)CC3)OCC2=O)n1.O=C(O)C(F)(F)F.O=C(O)C(F)(F)F (stereo unspecified) | -30.47 |
| Cc1cccc(CN2CCc3nnc(CO)n3CC2)n1.O=C(O)C(F)(F)F | -11.61 |
| O=C(c1nn(-c2ccccc2F)cc1O)N1CCCCC1 | 22.71 |
| Cc1nc(CN2CCC23CCN(C(=O)c2ccco2)CC3)cs1 | -3.59 |
| Cc1ccc(CN2CCc3c(COCC4CC4)nn(C)c3C2)s1.O=C(O)C(F)(F)F | -29.84 |
| Cc1ncc(CN(Cc2ccccn2)Cc2ccccc2Cl)n1C.O=C(O)CC(O)(CC(=O)O)C(=O)O | 34.76 |
| CC(NCCCN1CCCC1=O)c1cc(Br)ccc1F (stereo unspecified) | 13.95 |
| Cn1nc(C(=O)N2CCOCC2)cc1C(=O)Nc1ccc(Cl)cc1Cl | 13.26 |
| COCC1c2c(cnn2C)CCN1Cc1cccc(C)c1.O=C(O)C(F)(F)F.O=C(O)C(F)(F)F (stereo unspecified) | -46.03 |
| CN(C)c1ncc2c(c1C(=O)O)CCN(Cc1ccco1)C2.O=C(O)C(F)(F)F.O=C(O)C(F)(F)F | 10.22 |
| C=Cc1ccc(CN2CCCC3(CNC(=O)c4ccccc4O3)C2)cc1 (stereo unspecified) | -6.668 |
| CN(C)Cc1cc(C2CCN(C(=O)C3CC34CCC4)CC2)nn1C.Cl (stereo unspecified) | -10.56 |
| Cc1ccc2c(c1)CN(C(=O)c1ccncc1)C(CN(C)C)CO2.Cl (stereo unspecified) | -12.12 |
| Cl.Nc1ncc(-c2csc(NC(=O)C[C@H]3COCCN3)n2)cn1 | -19.35 |
| CCN1CCC2(C=C(C(=O)NC3CC3)c3ccccc32)CC1.O=C(O)C(F)(F)F | -9.893 |
| CCn1ccc(NC(=O)CN2C(=O)CC(C)(C)c3ccccc32)n1 | 2.312 |
| Cc1nc(CN2C[C@@H]3CN(C(=O)C4CC4)C[C@@H]3C2=O)cs1.O=C(O)C(F)(F)F | -7.229 |
| NC(=O)N1C[C@H]2CN(Cc3nccs3)C[C@H]2C1.O=C(O)C(F)(F)F | -3.349 |
| COCC(=O)NCc1cc(=O)n2c(n1)CN(C)CCC2.O=C(O)C(F)(F)F | 2.895 |
